According to PubChem BioAssay:
Calls of active or inactive are those of the source. Unless noted, how the calls were made is not given here.

Legend:
[1] = test system: XIP peptide (Xip251-270) binding; experiment: XIP fragment 251-270 binding compounds – biochemical, small-molecule microarray, fluorescence 635/667 nm, 0.1 µg/mL protein, primary screen (AID 1182); settings: fluorescent protein binding, 635 nm, higher = more signal, called active from +8 up or from −8 down
XIP peptide (Xip251-270) = experiment: compounds binding XIP fragment 251-270 – biochemical, small-molecule microarray, fluorescence 635/667 nm, 0.5 µg/mL protein, primary screen (AID 1183); settings: fluorescence 635 nm, higher = more signal
[2] = blood-stage malaria parasite viability loss – strain 3D7, DAPI fluorescence, 100 nL, primary screen (AID 1184);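 further: parasites grown inside human red blood cells in medium with human serum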; settings: P. falciparum 3D7 growth, 3 d, higher = more signal
[3] = molecular target: Homeobox protein Hox-A13 (Mus musculus) (UniProt Q62424); experiment: disruptors of Hoxa13 oligonucleotide interaction – biochemical, fluorescence polarization, labeled oligonucleotide, primary screen (AID 1185); settings: Hoxa13:DNA binding, 15 min, higher = more signal, called active from +8 up or from −8 down
Sequence of Homeobox protein Hox-A13 (Mus musculus) (Q62424 whole entry, looked up): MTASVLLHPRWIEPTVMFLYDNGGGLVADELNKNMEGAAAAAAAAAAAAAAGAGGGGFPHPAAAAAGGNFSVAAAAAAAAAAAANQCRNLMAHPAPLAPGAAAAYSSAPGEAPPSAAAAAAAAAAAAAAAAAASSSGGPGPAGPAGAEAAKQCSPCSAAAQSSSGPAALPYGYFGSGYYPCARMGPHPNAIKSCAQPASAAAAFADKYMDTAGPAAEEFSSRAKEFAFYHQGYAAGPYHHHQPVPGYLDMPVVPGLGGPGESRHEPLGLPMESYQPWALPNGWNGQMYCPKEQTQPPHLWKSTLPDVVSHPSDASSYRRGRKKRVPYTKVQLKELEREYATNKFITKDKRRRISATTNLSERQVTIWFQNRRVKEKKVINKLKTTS

[4] = blockers of DNA damage checkpoint Chk1 activation – imaging, HeLa, hydroxyurea, phospho-Chk1 antibody, percent positive cells, primary screen (AID 1186); settings: hydroxyurea-induced phospho-Chk1 immunofluorescence imaging, higher = more signal
[5] = blockers of DNA damage checkpoint Chk1 activation – imaging, HeLa, hydroxyurea, phospho-Chk1 nuclear intensity, primary screen (AID 1187); settings: hydroxyurea-induced phospho-Chk1 immunofluorescence imaging, higher = more signal

Structure (SMILES)	composite z-score [1]	composite z-score (XIP peptide (Xip251-270))	z-score [2]	z-score [3]	z-score [4]	z-score [5]
N#Cc1ccc(C(O)C2C=CC3C(=O)N(c4ccccc4)C(=O)C3N2Nc2ccc([N+](=O)[O-])cc2)cc1 (stereo not given)	1.04 (inactive)	0.807	-1.84	-4.34 (inactive)	-0.138 (inactive)	-1.24 (inactive)
O=C1c2ccccc2[C@@]2(Cc3ccccc3N(Cc3ccccc3)C2=O)[C@H](c2ccc(CO)cc2)N1Cc1ccccc1	-0.348 (inactive)	-0.283	1.37	-0.928 (inactive)	0.306 (inactive)	0.435 (inactive)
CC(C)C[C@@H]1NC(=O)C([C@@H](C)OCc2ccccc2)NC(=O)[C@@]23C(=O)N[C@@H](Cc4ccccc4)C2[C@H](C)[C@@]2(C)O[C@H]2C3/C=C/CC/C=C/CNC1=O (stereo not given in full)	-0.0755 (inactive)	0.677	-3.08	-6.51 (inactive)	-0.799 (inactive)	-0.574 (inactive)
C[C@@H](OCc1ccccc1)C1NC(=O)[C@@]23C(=O)N[C@@H](Cc4ccccc4)C2[C@H](C)[C@@]2(C)O[C@H]2C3/C=C/C/C=C\CNC(=O)[C@H](Cc2ccccc2)NC1=O (stereo not given in full)	-0.0678 (inactive)	-0.0412	-2.45	-5.7 (inactive)	0.0781 (inactive)	0.544 (inactive)
CC(C)C[C@@H]1NC(=O)[C@@]23C(=O)N[C@@H](Cc4ccccc4)C2[C@H](C)[C@@]2(C)O[C@H]2C3/C=C/C/C=C\CNC(=O)[C@@H](CC(C)C)NC1=O (stereo not given in full)	0.549 (inactive)	0.414	-0.0432	-6.77 (inactive)	-0.0685 (inactive)	0.0529 (inactive)
C=CCC(OC(C)=O)[C@@H]1[C@@H](N(Cc2ccc(-c3cccc(C(F)(F)F)c3)o2)C(=O)Cc2ccc(OC)cc2)c2cc(OCCCO)ccc2N1C(=O)c1ccc2ccccc2n1 (stereo not given in full)	-0.155 (inactive)	-0.118	-2.2	-2.25 (inactive)	0.401 (inactive)	0.966 (inactive)
COc1cc2c(cc1O)C(c1ccc(CN3CCCC3)cc1)N(Cc1cccc(OC(F)(F)F)c1)CC2 (stereo not given)	-0.153 (inactive)	0.156	-2.1	-2.99 (inactive)	0.0325 (inactive)	0.348 (inactive)
CCCC[C@@H]1C[C@H]1[C@@H](NC(=O)Cc1ccccc1)c1ccc(Cl)cc1	0.155 (inactive)	0.503	-0.0042	-2.08 (inactive)	-0.114 (inactive)	-0.588 (inactive)
CC(C)C[C@@H]1NC(=O)[C@@H]2C[C@H](C(=O)O)[C@H](c3ccc(O)cc3)N2C1=O	1.84 (inactive)	0.705	-0.26	-3.43 (inactive)	0.873 (inactive)	0.918 (inactive)
CC(C)[C@@H](C(=O)O)n1cc(-c2ccccc2)nn1	0.767 (inactive)	0.237	0.273	-0.769 (inactive)	0.391 (inactive)	0.0268 (inactive)
Cc1ccc(S(=O)(=O)N2[C@@H](c3ccccc3)C(C(=O)O)=CC[C@H]2c2ccc(C#N)cc2)cc1	0.556 (inactive)	0.848	-1.26	-6.06 (inactive)	0.0247 (inactive)	-0.206 (inactive)
CCC[C@@H]1[C@@H](Sc2ccccc2)[C@@H](C(=O)O)[C@H](c2ccc(C)cc2)N1S(=O)(=O)c1ccc(C)cc1	0.163 (inactive)	0.787	0.552	-5.85 (inactive)	0.275 (inactive)	0.971 (inactive)
COC(=O)[C@H](Cc1ccc(O)cc1)N1CC2=CCCC=C[C@@H]2[C@H]1[C@H](O)Cc1ccccc1	-0.0324 (inactive)	0.419	-1.63	-8.16 (active)	-1.09 (inactive)	-1.18 (inactive)
CCOC(=O)C[C@H]1[C@H](OC(=O)c2ccc(C(=O)c3ccccc3)cc2)[C@@H](NC(=O)c2ccc3ccccc3c2)c2cc(OCCCO)ccc2N1C(=O)c1ccc2ccccc2n1	0.27 (inactive)	0.197	-2.68	-1.96 (inactive)	-0.318 (inactive)	0.25 (inactive)
CCCC[C@@H](O)C1=C(COC)Cn2c(=O)n(-c3ccccc3)c(=O)n2[C@H]1CO	-0.698 (inactive)	-0.0217	0.519	-0.879 (inactive)	-0.464 (inactive)	0.126 (inactive)
C=CCNC(=O)[C@H]1[C@@H]2C(=O)O[C@@H](c3ccccc3)[C@@H](c3ccccc3)N2[C@@H](c2ccccc2OCCO)[C@]12C(=O)N(C(=O)OCCOC)c1ccccc12	0.346 (inactive)	0.814	-1.68	-4.77 (inactive)	0.0539 (inactive)	0.109 (inactive)
CC(c1ccccc1)C(O)C1C=CC2C(=O)N(c3ccccc3)C(=O)C2N1Nc1ccc(C#N)cc1 (stereo not given)	0.235 (inactive)	0.784	0.526	-1.21 (inactive)	-0.325 (inactive)	0.313 (inactive)
CCCC[C@H]1OB(O)C[C@H]2C1=C(C)C[C@H]1C(=O)C=CC(=O)[C@H]12	0.656 (inactive)	0.229	-0.0202	-6.4 (inactive)	0.217 (inactive)	-0.0819 (inactive)
CCOC(=O)C1=CC[C@@H](c2ccccc2)N(S(=O)(=O)C[Si](C)(C)C)[C@H]1c1ccccc1	0.127 (inactive)	0.704	-1.86	-1.35 (inactive)	0.587 (inactive)	0.496 (inactive)
CC(C)CNC(=O)[C@@H]1c2ccccc2C(=O)N(Cc2ccccc2Cl)[C@H]1c1ccc(CO)cc1	0.0394 (inactive)	0.8	0.134	-1.47 (inactive)	0.0107 (inactive)	0.499 (inactive)
NC(=O)N1C(=O)C2C(C1=O)C1C=C(CCCO)C2C(c2ccc(CN3CCCC3)cc2)N1Cc1cccc(OC(F)(F)F)c1 (stereo not given)	0.106 (inactive)	-0.133	-2.28	-7.26 (inactive)	0.0295 (inactive)	0.298 (inactive)
O=C1O[C@@H](c2ccccc2)[C@@H](c2ccccc2)N2[C@@H](c3ccc(O)cc3)[C@]3(C(=O)Nc4ccc(C#CC5=CCCCC5)cc43)[C@@H](C(=O)N3CCCCCCC3)[C@H]12	1.52 (inactive)	0.816	-1.99	4.91 (inactive)	-0.434 (inactive)	-0.686 (inactive)
CO[C@H]1O[C@H](CO)[C@@H](OC(=O)Nc2ccc3c(c2)OCO3)[C@@H]2OC(=O)[C@@H](Cc3ccccc3)C/C=C/C[C@H](Cc3ccccc3)C(=O)O[C@@H]12	0.462 (inactive)	0.692	-0.967	-8.19 (active)	-0.508 (inactive)	-0.215 (inactive)
C#CCN([C@H](/C=C/C1CC1)[C@@H](O)Cc1ccccc1)[C@@H](Cc1ccccc1)C(=O)OC	0.17 (inactive)	-0.205	-0.752	-4.57 (inactive)	-0.587 (inactive)	-0.959 (inactive)
COCCOC(=O)N1C(=O)[C@@]2(c3cc(C#Cc4ccc(OC)cc4)ccc31)[C@H](C(=O)Nc1nc3ccccc3s1)[C@H]1C(=O)O[C@H](c3ccccc3)[C@H](c3ccccc3)N1[C@@H]2c1ccccc1OCCO	0.71 (inactive)	0.594	-1.96	3.56 (inactive)	-0.338 (inactive)	-0.538 (inactive)
